Laboratory results reported in PubChem BioAssay AID1347131 (National Center for Advancing Translational Sciences (NCATS), 2019).
Screen size: about 410,000 compounds; about 2,000 (0.49%) were called active. Inconclusive results (about 8%) are left out. For the sample, actives were picked, then their nearest neighbours and some compounds at random. A number with no mark means an inactive call. The call rests on the fitted dose curve; tested in HEK293 reporter line.

Assay: qHTS Assay for Foot and Mouth Disease Virus Antivirals: Primary Screen against the MLPCN compound library; further: nearly all actives have a fitted effect of over 55% in size
Conditions: FMDV antiviral cell-based qHTS; series mostly up to 57.9 µM; activity, negative = inhibition: at the top concentration
Potency means the concentration at half of the fitted maximal effect.

Row | Compound | activity, negative = inhibition | Potency
1 | COc1ccc(OCC(=O)Nc2nccs2)cc1 |  | 15.8 µM (active)
2 | COc1cccc(NC(=O)c2cc3ccccc3oc2=O)c1 |  | 20 µM (active)
3 | CC(C)C1NC(=S)N(C2CCCCC2)C1=O (centres undefined) | -26.9% | 
4 | O=C(N/N=C/c1ccc2ncccc2c1)c1ccco1 |  | 14.1 µM (active)
5 | Cc1ccc(C)c(N2CCN(S(=O)(=O)c3cc4c(cc3Cl)NC(=O)CO4)CC2)c1 | -31.6% | 
6 | CC1Cc2nc(SCC(=O)N3CCN(c4ccccc4)CC3)n(C)c(=O)c2S1 (centres undefined) | -31.1% | 
7 | COc1cc(NS(=O)(=O)c2cc(Br)cc3c2N(C(=O)C2CC2)CC3)cc(OC)c1 |  | 12.6 µM (active)
8 | CC(C)c1cc(Br)ccc1OCCCN1C(=O)NC(C)(C)C1=O |  | 28.2 µM (active)
9 | CC(C)C[C@H]1CN=C(N(C)C)N1CCCCc1ccccc1 | -30.1% | 
10 | O=C(c1cc(-c2ccc(Cl)cc2Cl)on1)N1CCCC1 |  | 12.6 µM (active)
11 | Cc1ccc(-n2ncc3c(NC4CCCCC4)ncnc32)cc1 |  | 20 µM (active)
12 | c1ccc(-c2nc3ccccn3c2-c2ccccc2)cc1 | -28.6% | 
13 | Cc1ccc(NC(=O)c2cc(-c3cccs3)nc3ccccc23)c(C)c1 | -38.9% | 
14 | COc1cc(C)c(-c2[nH]ncc2-c2csc(C)n2)c(O)c1 | -38.2% | 
15 | Cc1ccn2c(/C=N/OCc3cccc(F)c3)c(-c3ccc(Cl)cc3)nc2c1 | -31.2% | 
16 | Cc1ccc2c(c1)-c1c(cnn1CC(=O)N(Cc1ccco1)C1CCCCC1)CO2 | -31.6% | 
17 | CCCC(=O)Nc1cccc(NC(=O)c2cccc([N+](=O)[O-])c2C)c1 | -33.7% | 
18 | CCc1ccc(NC(=O)CSCc2nc(N)nc(Nc3ccccc3CC)n2)cc1 | -34.6% | 
19 | Cc1ccccc1OCc1n(CC(=O)OC2CC(C)CCC2C(C)C)c2ccccc2[n+]1C (centres undefined) |  | 17.8 µM (active)
20 | CN(C)c1ccc(N=Nc2ccc3ncccc3c2)cc1 |  | 20 µM (active)
21 | N=c1ccn(Cc2ccc(Cl)c(Cl)c2)cc1 | -6.86% | 
22 | O=C(CSC1=NCCS1)N1CCN(c2ccccc2)CC1 | -31.3% | 
23 | CCOC(=O)/C(O)=C(\C#N)c1nc2ccccc2[nH]1 | -41.1% | 
24 | COCc1ccc(C(=O)Nc2cccc(S(=O)(=O)N(C)c3ccccc3)c2)cc1 |  | 15.8 µM (active)
25 | Fc1ccc(-c2noc(-c3ccc4c(c3)CCO4)n2)cc1 |  | 12.6 µM (active)

Row | Compound | activity, negative = inhibition | Potency
26 | O=C(NCc1ccc(F)cc1)c1cc(Sc2ccc(F)cc2F)nc2ccccc12 | -34% | 
27 | CCOc1cc(/C=C2\C(=O)N(c3ccc(C(N)=O)cc3)N=C2C)ccc1OC(=O)c1cccs1 | -38% | 
28 | COCC(C)n1c(C)cc(C(=O)COC(=O)c2cc(=O)[nH]c3ccccc23)c1C (centres undefined) | -25.1% | 
29 | CCc1ccc(S(=O)(=O)N/N=C\c2ccc3c(c2)OCO3)cc1 | 108% | 
30 | CC(=O)c1cccc(NC(=O)CN2CCc3cc4c(cc3C2C)OCCCO4)c1 (centres undefined) | -31.7% | 
31 | Cc1ccccc1-c1ccnc2c(-c3ccc(F)cc3)c(C)nn12 |  | 28.2 µM (active)
32 | CC(OC(=O)/C=C/c1ccco1)C(=O)NC1CCCCC1C (centres undefined) | -41.9% | 
33 | COc1ccc(CN2CCNC(=O)C2CC(=O)N(C)Cc2ccno2)c(F)c1 (centres undefined) | -25.3% | 
34 | CN(C)S(=O)(=O)c1ccc(C(=O)N2CCC(c3nc4ccccc4o3)CC2)cc1 | -38.5% | 
35 | COc1ccccc1NC(=O)C1=C(C)NC(SCC(=O)c2ccccc2)=C(C#N)C1c1ccco1 (centres undefined) | -22.4% | 
36 | CC1Cc2ccccc2N1c1ncnc(N)c1[N+](=O)[O-] (centres undefined) | -21.1% | 
37 | O=C(Oc1ccc(-c2nc(-c3ccccn3)no2)cc1)c1ccccc1 |  | 14.1 µM (active)
38 | Cc1cc(-c2nc3ccccc3s2)ccc1N |  | 7.94 µM (active)
39 | COc1cc(NC(=O)N2CCC3(CC2)Nc2ccccc2-n2cccc23)cc(OC)c1OC | -30.8% | 
40 | Cc1ccc(S(=O)(=O)N2CCN(C(=O)CCCN3C(=O)NC4(CCCC4)C3=O)CC2)cc1C | -33.6% | 
41 | COc1ccc(/C=C2\CN(Cc3ccccc3)C/C(=C\c3ccc(OC)cc3)C2=O)cc1 | -34.8% | 
42 | CC(C)CN1CCN(C(=O)COC(=O)c2ccc(S(C)(=O)=O)c([N+](=O)[O-])c2)CC1 | -34% | 
43 | Cc1ccc(C(=O)COC(=O)c2cc(Cl)ccc2O)cc1[N+](=O)[O-] | -36.5% | 
44 | COc1ccc(C(CC(=O)Nc2cc([N+](=O)[O-])ccc2OC)c2ccccc2)cc1 (centres undefined) | -39% | 
45 | O=S(=O)(N/N=C\c1cccc(F)c1)c1ccccc1 | 113% | 
46 | CCCNC(=O)c1ccc(-c2nc3ccccc3s2)s1 |  | 14.1 µM (active)
47 | Cc1cccc(CNc2ncnc3ccc(-c4ccc5c(c4)OCCO5)cc23)c1 | -20.3% | 
48 | CCOCCc1nnc(NC(=O)CS(=O)(=O)Cc2ccccc2)s1 | -32.2% | 
49 | O=C1c2cccnc2Oc2ccc(Cl)cc2N1Cc1ccc(F)cc1 | -37.2% | 
50 | Cc1cc(OCc2nc(-c3ccncc3)no2)cc(C)c1Cl | -36.6% | 

Row | Compound | activity, negative = inhibition | Potency
51 | COc1ccc(C(=O)Nc2ccc(C)c(S(=O)(=O)N3CCOCC3)c2)cc1S(=O)(=O)N1CCCC1 | -31.5% | 
52 | CCOC(=O)c1sc2nc(CC(=O)OC)nc(N3CCN(c4ccc(OC)cc4)CC3)c2c1C | -48.5% | 
53 | CCOC(=O)CNC(=O)CSc1nnc(NC(=O)c2ccc(C)cc2)s1 |  | 12.6 µM (active)
54 | COc1ccc2oc(=O)c(C(=O)NCCc3c(C)[nH]c4ccc(C)cc34)cc2c1 | -33.4% | 
55 | O=C(CCS(=O)(=O)c1ccccc1)Nc1ccccc1-c1nc2ccccc2s1 | -30.5% | 
56 | Cc1ccccc1C(=O)N(Cc1nc(-c2ccc(Cl)cc2)no1)C(C)C | -30.6% | 
57 | O=C(CSc1nnc(NC(=O)c2ccc3c(c2)OCO3)s1)NCc1ccco1 |  | 17.8 µM (active)
58 | Cc1oc(-c2ccc(Cl)cc2)nc1CN1CCCC(C(=O)NCc2cccnc2)C1 (centres undefined) | -20.1% | 
59 | CN(CC(=O)NCc1ccccc1)CC(=O)Nc1ccc(Cl)c(C(F)(F)F)c1 | -31.1% | 
60 | CCN1C(=O)CC(C(C)C)N(C2CCCC2)c2nc(Nc3ccc(C(=O)NC4CCN(C)CC4)cc3OC)ncc21 (centres undefined) | -34.5% | 
61 | CCn1c(SCC(=O)N/N=C/c2c[nH]c3ccccc23)nnc1-c1ccc(Cl)cc1 | -32.6% | 
62 | CC(=O)c1cccc(NC(=O)CNC(=O)c2cc3ccccc3o2)c1 | -36.7% | 
63 | Cc1ccc2c(CC(=O)N3CCN(S(=O)(=O)c4cccs4)CC3)coc2c1 | -31.8% | 
64 | Cc1ccc(C)c(N2CCN(C(=O)c3cnn(-c4ccccc4Cl)c3C3CCN(C(=O)OC(C)(C)C)CC3)CC2)c1 | -38.2% | 
65 | CN(c1ccc(C(=O)NCc2cccnc2)cc1)S(=O)(=O)c1ccc(Cl)cc1 | -31.9% | 
66 | COc1ccc(N2CCOCC2)c(NC(=O)c2cc3ccccc3o2)c1 | -30.1% | 
67 | CCCn1nc(C(=O)Nc2nc(-c3ccccn3)cs2)c2ccccc2c1=O | -35.2% | 
68 | CC(C)(C)OC(=O)C[C@@H]1C/C=C\C[C@@H](CC(=O)N[C@@H](CO)Cc2ccccc2)C(=O)NC[C@@H](c2ccccc2)OC1=O | -31.5% | 
69 | Cc1nc(-c2cccc(NC(=O)c3ccc(Cl)c(S(=O)(=O)N4CCCC4)c3)c2)cs1 | -32.5% | 
70 | CC1c2cc3c(cc2CCN1C(=O)c1ccc(C(F)(F)F)cc1)OCCCO3 (centres undefined) | -34.3% | 
71 | NS(=O)(=O)c1ccc(Nc2nc(-c3ccc(O)cc3O)cs2)cc1 | -33% | 
72 | COc1cc(/C=C(\C#N)c2nc3ccccc3[nH]2)cc(Cl)c1OCc1ccccc1Cl | -41.7% | 
73 | Cc1ccc(CSCC(=O)N2CCN(Cc3ccc4c(c3)OCO4)CC2)cc1 | -35.9% | 
74 | COC(=O)c1ccc(CSc2ncnc3ccccc23)o1 | -30.7% | 
75 | Nc1nonc1-n1nnc(C(=O)N/N=C/c2ccc(O)cc2)c1COc1ccc(F)cc1 | -32.2% | 

Row | Compound | activity, negative = inhibition | Potency
76 | COc1ccccc1C(CNC(=O)c1ccc(OCc2c(C)noc2C)cc1)N1CCCC1 (centres undefined) | -34.6% | 
77 | Cc1ccc(C2=Nc3ccccc3NC(c3ccncc3)=N2)cc1 | -31% | 
78 | O=C(NC(c1ccccc1)c1ccccc1)c1ccc(S(=O)(=O)C(F)F)cc1 | -31.9% | 
79 | CC(=O)Nc1ccc(S(=O)(=O)Nc2nc3ccc(C)cc3s2)cc1 | 108% | 
80 | O=C(COc1ccc(Oc2ccccc2)cc1)NCc1cn2ccccc2n1 | -32.5% | 
81 | O=C(CSCc1ccc(F)cc1)N1CCN(c2ccc(F)cc2)CC1 | -30.1% | 
82 | Cc1ccccc1N1CCN(C2CCCN(C(=O)CCC3(C)CC3)C2)CC1 (centres undefined) | -31.3% | 
83 | O=C(NC1CC1)C1CCN(S(=O)(=O)c2cc([N+](=O)[O-])ccc2Cl)CC1 | -11.8% | 
84 | Cc1ccc2nc(/C(C#N)=C/c3ccc(-c4cccc(Cl)c4)o3)[nH]c2c1 | -32.1% | 
85 | COC(OC)c1ccnc(-c2ccc(OC(=O)c3ccc(F)cc3)cc2)n1 | -38.9% | 
86 | Cc1ccccc1-n1c(SCc2c(C)noc2C)nnc1-c1c[nH]c2ccccc12 | -30.2% | 
87 | Cc1cc(O)ccc1Nc1nc(-c2cccs2)cs1 |  | 20 µM (active)
88 | Nc1nc(COC(=O)CCC(=O)c2ccc(Cl)cc2)nc(Nc2ccccc2)n1 | -36.9% | 
89 | Cc1ccc(C(=O)OCC(=O)Nc2ccc(C)c(S(=O)(=O)N3CCCCC3)c2)c(O)c1 | -35.9% | 
90 | CS(=O)(=O)c1nc(-c2ccc(Br)cc2)cc(-c2ccccc2)c1C#N |  | 25.1 µM (active)
91 | O=C(C1COc2ccccc2O1)N1CCN(S(=O)(=O)c2ccccc2)CC1 (centres undefined) | -32.6% | 
92 | COC(OC)C12c3ccccc3C(c3ccccc31)C1C(=O)N(c3cccnc3)C(=O)C12 (centres undefined) | -32.8% | 
93 | COc1cc(NC(=O)c2noc3c2CCc2ccccc2-3)cc(OC)c1OC | -31.7% | 
94 | Cc1ccccc1OCc1nnc(SCC(=O)Nc2c(C)n(C)n(-c3ccccc3)c2=O)n1-c1ccccc1 | -43.3% | 
95 | COc1ccc(CCNc2nc(-c3ccc(OC)c(OC)c3)cc(C(F)(F)F)n2)cc1OC | -30.5% | 
96 | CC(C)(C)OC(=O)N1CCC(c2c(C(=O)N3CCN(Cc4ccccc4)CC3)cnn2-c2ccc(Cl)cc2)CC1 | -34% | 
97 | CCC1Sc2ccc(S(=O)(=O)CCC(=O)NCc3ccco3)cc2NC1=O (centres undefined) | -39.4% | 
98 | CC(C)CNc1nc2c(c(=O)n(C)c(=O)n2C)n1Cc1cccc(Br)c1 | -39.6% | 
99 | O=P(c1ccccc1)(c1ccccc1)c1nc(-c2ccccc2)oc1NCc1ccccc1 | -30.8% | 
